# Data taken from PubChem BioAssay.
# Calls of active or inactive are those of the source.
# What was measured:
# [1] = molecular target: Albumin (Bos taurus) (UniProt P02769); assay: compounds binding labelled BSA control protein – biochemical, small-molecule microarray, Alexa647 label, 635/667 nm fluorescence, artefact control for SMM control protein annotation, profiling panel (AID 1118); settings: BSA-A647 binding, fluorescence 635 nm, higher = more signal;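 note: score merges 667 nm emission intensity and signal-to-noise per printed compound spot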
# [2] = probe aXIP binding to arrayed compounds – biochemical, NeuroSMM set, 635/667 nm fluorescence, primary screen (AID 1119); settings: small-molecule microarray, higher = more signal, called active from +8 up or from −8 down;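 note: probe is the protein aXip251-270 applied at 1 µg/mL to compound-printed slides; binding of probe to printed compounds measured as 667 nm fluorescence plus signal to noise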
# [3] = probe aNOTCH3 binding on compound microarray – biochemical, small-molecule microarray, 635/667 nm fluorescence, primary screen (AID 1120); settings: higher = more signal;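 note: probe is a biotin-tagged antibody raised against NOTCH3 rather than NOTCH3 protein; score merges spot fluorescence near 667 nm with spot signal to noise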
# [4] = probe aNOTCH2 binding on compound microarray – biochemical, small-molecule microarray, 635/667 nm fluorescence, primary screen (AID 1121); settings: higher = more signal;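 note: score merges feature fluorescence read at 667 nm with its signal to noise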
# [5] = molecular target: Carbonic anhydrase 2 (Homo sapiens) (UniProt P00918); assay: compounds binding carbonic anhydrase 2 – biochemical, small-molecule microarray, Alexa647-labelled CAII, profiling panel (AID 1122); settings: CAII-A647 binding fluorescence, higher = more signal
# [6] = COS7 lysate on small-molecule microarray, probe aHis, 635 nm (AID 1123); settings: COS7 cell lysate, fluorescence, higher = more signal;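 note: z-score combines 667nm fluorescence intensity with signal-to-noise per printed compound spot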
# [7] = probe aLAP1 signal on lysate-treated microarray – cell lysate, small-molecule microarray, COS7 lysate, primary screen (AID 1124); settings: probe aLAP1, fluorescence, higher = more signal;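 note: lysate comes from COS7 cells expressing LAP1 and is applied at 0.3 µg/mL; score merges spot fluorescence near 667 nm with signal-to-noise over triplicate slides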
# [8] = tested on: Sam68 (KHDRBS1); assay: compounds binding KHDRBS1 protein – biochemical, small-molecule microarray, 635 nm fluorescence, primary screen (AID 1125); settings: higher = more signal;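 note: score merges 667 nm channel intensity with signal to noise over triplicate slides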
# [9] = tested on: Chordin-like protein 2 (CHRDL2); assay: compounds binding chordin-like 2 – biochemical, small-molecule microarray, 635 nm fluorescence, primary screen (AID 1126); settings: fluorescence 635 nm, higher = more signal;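 note: printed compound slides probed with Chrdl2 protein at 4 µg/mL for 1 h at 4 C; score merges 667 nm emission intensity with signal to noise over three replicate slides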
# [10] = molecular target: Concanavalin-A (Canavalia ensiformis) (UniProt P02866); assay: compounds binding concanavalin A lectin – biochemical, small-molecule microarray, Alexa647 label, 635 nm, artefact control for SMM control protein annotation, primary screen (AID 1127); settings: ConA-A647 binding fluorescence, higher = more signal;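 note: z combines 667 nm emission intensity with signal-to-noise across three replicate slides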
# [11] = compounds binding Alexa647 anti-His antibody – biochemical, small-molecule microarray, 635 nm fluorescence, artefact control for SMM control protein annotation, primary screen (AID 1128); settings: higher = more signal;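 note: score merges feature fluorescence with signal-to-noise for each printed compound spot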
# [12] = tested on: Human papillomavirus type 1a E7 protein (residues 1-88); assay: HPV1a E7 small-molecule binders, primary screen, biochemical, small-molecule microarray, residues 1-88, 635 nm (AID 1129); settings: small-molecule microarray binding, fluorescence 635 nm; higher = more signal
# [13] = molecular target: Focal adhesion kinase 1 (Homo sapiens) (UniProt Q05397); assay: PTK2 protein binding on printed compound slides – biochemical, small-molecule microarray, 635/667 nm fluorescence, BSA, DTT, primary screen (AID 1130); settings: 635 nm fluorescence, higher = more signal;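 note: composite of spot emission at 667 nm and signal to noise over triplicate slides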
# [14] = tested on: Fibrinogen (Alexa647-labelled); assay: Alexa647-fibrinogen binding to printed small molecules – biochemical, small-molecule microarray, 635/667 nm fluorescence, artefact control for SMM control-protein annotation, profiling panel (AID 1131); settings: fibrinogen-A647 binding fluorescence, higher = more signal;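 note: z-score merges 667 nm fluorescence with per-spot signal-to-noise over triplicate slides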
# [15] = molecular target: Follistatin (Homo sapiens) (UniProt P19883); assay: FST protein binding to printed compounds – biochemical, small-molecule microarray, 635/667 nm fluorescence, primary screen (AID 1132); settings: 635 nm fluorescence, higher = more signal
# [16] = molecular target: Fibroblast growth factor 2 (Homo sapiens) (UniProt P09038); assay: basic fibroblast growth factor binding to printed compounds – biochemical, small-molecule microarray, 635/667 nm fluorescence, primary screen (AID 1133); settings: FGF2, fluorescence 635/667, higher = more signal
# [17] = JC-1 mitochondrial potential readout, lung cancer cells – cell-based, A549, JC-1 fluorescence, basal, 24 h, 100 nL, profiling panel (AID 1138); settings: higher = more signal;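 note: A549 lung adenocarcinoma cells under basal conditions with no added stimulus; test concentration not given here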
# [18] = tested on: Lefty1; assay: Lefty1 protein binding to printed compounds – biochemical, small-molecule microarray, 635/667 nm fluorescence, primary screen (AID 1139); settings: fluorescence 635/667, higher = more signal
# [19] = tested on: wheat germ agglutinin (Triticum aestivum), Alexa647-labelled; assay: Alexa647-WGA lectin binding to printed small molecules – biochemical, small-molecule microarray, 635/667 nm fluorescence, artefact control for SMM control-protein annotation, profiling panel (AID 1140); settings: WGA-A647 binding, 635 nm fluorescence, higher = more signal;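 note: score merges 667 nm feature emission with signal to noise over triplicate slides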
# [20] = molecular target: Luciferin 4-monooxygenase (Photinus pyralis) (UniProt P08659); assay: inhibition of purified Photinus pyralis luciferase – biochemical, luminescence, purified enzyme, 2006 set, primary screen (AID 1141); settings: purified firefly luciferase, SteadyGlo luminescence, 30 min; higher = more signal, called active from +8 up or from −8 down;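 note: cell-free assay with purified firefly luciferase at 100 ng per well in PBS; test concentration not given here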
# Chain of Luciferin 4-monooxygenase (Photinus pyralis) (P08659 whole entry, looked up): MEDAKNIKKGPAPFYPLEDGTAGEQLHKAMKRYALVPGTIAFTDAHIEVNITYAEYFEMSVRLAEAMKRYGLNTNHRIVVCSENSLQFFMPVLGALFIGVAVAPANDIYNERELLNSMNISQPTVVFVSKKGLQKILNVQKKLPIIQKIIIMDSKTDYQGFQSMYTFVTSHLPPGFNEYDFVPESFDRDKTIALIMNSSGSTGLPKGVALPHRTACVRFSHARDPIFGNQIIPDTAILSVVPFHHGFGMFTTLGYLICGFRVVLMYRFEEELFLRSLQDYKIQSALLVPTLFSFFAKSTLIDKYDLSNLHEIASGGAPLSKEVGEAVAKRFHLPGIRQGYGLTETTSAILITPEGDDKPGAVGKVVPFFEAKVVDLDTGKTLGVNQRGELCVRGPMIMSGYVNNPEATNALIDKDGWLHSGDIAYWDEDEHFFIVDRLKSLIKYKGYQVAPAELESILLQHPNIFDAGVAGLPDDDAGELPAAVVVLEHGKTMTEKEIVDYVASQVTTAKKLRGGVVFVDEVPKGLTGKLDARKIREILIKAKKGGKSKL
# Chain of Focal adhesion kinase 1 (Homo sapiens) (Q05397 whole entry, looked up): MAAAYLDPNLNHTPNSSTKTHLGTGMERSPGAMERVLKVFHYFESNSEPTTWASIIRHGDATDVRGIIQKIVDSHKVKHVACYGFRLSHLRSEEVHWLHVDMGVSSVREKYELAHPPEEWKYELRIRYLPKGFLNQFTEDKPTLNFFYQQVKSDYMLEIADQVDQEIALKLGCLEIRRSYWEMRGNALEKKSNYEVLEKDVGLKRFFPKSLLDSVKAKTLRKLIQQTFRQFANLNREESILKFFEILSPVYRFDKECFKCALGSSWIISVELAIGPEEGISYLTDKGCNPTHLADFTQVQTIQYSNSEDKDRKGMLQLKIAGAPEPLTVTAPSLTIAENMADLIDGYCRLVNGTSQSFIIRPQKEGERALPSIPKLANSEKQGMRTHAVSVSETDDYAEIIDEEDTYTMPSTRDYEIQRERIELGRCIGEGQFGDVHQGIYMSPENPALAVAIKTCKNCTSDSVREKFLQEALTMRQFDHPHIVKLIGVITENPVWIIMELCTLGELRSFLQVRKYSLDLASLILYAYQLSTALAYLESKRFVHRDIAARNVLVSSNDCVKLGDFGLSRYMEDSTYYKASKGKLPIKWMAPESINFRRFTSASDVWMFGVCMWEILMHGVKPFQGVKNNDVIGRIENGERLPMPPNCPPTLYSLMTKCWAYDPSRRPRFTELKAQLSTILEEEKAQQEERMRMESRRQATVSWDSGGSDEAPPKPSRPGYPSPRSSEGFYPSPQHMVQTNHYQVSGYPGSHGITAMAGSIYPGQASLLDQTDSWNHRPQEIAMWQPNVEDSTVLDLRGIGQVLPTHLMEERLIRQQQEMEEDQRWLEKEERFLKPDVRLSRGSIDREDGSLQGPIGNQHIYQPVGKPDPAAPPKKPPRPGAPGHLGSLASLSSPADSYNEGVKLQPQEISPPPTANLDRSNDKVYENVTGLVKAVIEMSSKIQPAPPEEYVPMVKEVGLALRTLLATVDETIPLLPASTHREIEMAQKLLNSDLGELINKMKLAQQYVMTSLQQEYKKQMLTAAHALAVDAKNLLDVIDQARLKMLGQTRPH
# Chain of Follistatin (Homo sapiens) (P19883 whole entry, looked up): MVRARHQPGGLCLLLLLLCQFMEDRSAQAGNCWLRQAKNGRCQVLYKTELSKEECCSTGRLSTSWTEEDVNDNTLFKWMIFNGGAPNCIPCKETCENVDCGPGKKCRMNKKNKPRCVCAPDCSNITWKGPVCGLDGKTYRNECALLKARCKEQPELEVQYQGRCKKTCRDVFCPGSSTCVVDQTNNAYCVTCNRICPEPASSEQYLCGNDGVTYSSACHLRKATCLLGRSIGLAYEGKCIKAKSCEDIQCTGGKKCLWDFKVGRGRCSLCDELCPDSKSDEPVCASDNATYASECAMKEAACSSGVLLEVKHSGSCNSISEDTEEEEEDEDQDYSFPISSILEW
# Chain of Concanavalin-A (Canavalia ensiformis) (P02866 whole entry, looked up): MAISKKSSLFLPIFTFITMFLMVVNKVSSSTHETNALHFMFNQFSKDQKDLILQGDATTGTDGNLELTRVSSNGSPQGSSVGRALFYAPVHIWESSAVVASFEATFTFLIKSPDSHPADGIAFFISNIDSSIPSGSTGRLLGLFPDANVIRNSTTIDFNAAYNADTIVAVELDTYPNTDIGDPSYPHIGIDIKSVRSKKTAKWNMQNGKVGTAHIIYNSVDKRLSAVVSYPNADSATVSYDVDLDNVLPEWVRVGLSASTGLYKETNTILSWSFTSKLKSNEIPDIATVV
# Chain of Fibroblast growth factor 2 (Homo sapiens) (P09038 whole entry, looked up): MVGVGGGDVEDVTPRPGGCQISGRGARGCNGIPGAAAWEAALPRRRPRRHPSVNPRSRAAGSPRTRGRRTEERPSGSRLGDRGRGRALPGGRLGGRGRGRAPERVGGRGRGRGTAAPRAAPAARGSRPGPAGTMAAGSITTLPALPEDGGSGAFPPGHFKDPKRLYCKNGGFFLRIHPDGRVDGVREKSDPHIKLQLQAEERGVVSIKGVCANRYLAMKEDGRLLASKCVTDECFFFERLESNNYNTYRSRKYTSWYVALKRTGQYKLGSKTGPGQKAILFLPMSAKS
# Chain of Albumin (Bos taurus) (P02769 whole entry, looked up): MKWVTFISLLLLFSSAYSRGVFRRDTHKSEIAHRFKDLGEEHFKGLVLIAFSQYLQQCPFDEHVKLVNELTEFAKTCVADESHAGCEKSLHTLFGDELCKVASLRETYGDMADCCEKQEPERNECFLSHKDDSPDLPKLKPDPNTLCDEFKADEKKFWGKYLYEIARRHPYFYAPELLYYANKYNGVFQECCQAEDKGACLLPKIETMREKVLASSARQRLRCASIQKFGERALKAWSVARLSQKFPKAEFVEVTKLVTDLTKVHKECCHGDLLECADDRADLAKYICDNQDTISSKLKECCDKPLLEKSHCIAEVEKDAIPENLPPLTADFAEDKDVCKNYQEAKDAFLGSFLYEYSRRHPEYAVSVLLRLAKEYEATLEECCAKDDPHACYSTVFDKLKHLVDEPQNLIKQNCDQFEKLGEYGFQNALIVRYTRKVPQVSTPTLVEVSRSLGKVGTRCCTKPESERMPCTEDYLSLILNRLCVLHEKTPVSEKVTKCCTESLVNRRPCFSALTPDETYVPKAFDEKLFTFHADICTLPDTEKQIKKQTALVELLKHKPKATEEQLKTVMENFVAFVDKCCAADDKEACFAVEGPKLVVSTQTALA
Compound,composite z-score [1],composite Z-score [2],composite z-score [3],composite z-score [4],composite z-score [5],composite z-score [6],composite z-score [7],composite z-score [8],composite z-score [9],composite z-score [10],composite z-score [11],composite z-score [12],composite z-score [13],composite z-score [14],composite z-score [15],composite z-score [16],z-score [17],composite z-score [18],composite z-score [19],z-score [20]
C=CC[C@@H]1C=C[C@H](ON=C[C@@H](NS(=O)(=O)c2ccc(C)cc2)[C@H](C)C=CCC(=O)OC)[C@@H](CO)O1,0.766,0.819 (inactive),0.0232,-0.0393,-0.277,-0.327,0.0555,-0.483,0.487,-1.58,1.34,-0.205,-0.0954,-0.193,0.774,0.349,-0.0376,0.625,0.511,1.18 (inactive)
CCOC(=O)[C@H](CC(C)C)NC(=O)CCC1CC(OC(=O)NCc2ccc3c(c2)OCO3)CC2(CCCC(COC(=O)NCCc3ccccc3OC)O2)O1 (stereo not given in full),0.31,1.05 (inactive),-0.0328,-0.0633,0.127,0.754,0.0278,1.29,0.663,1.05,0.746,1.13,0.283,0.669,0.826,1.15,-0.717,0.787,0.196,0.867 (inactive)
CCOC(=O)CCN1C(=O)[C@H]2[C@H]3[C@H](O)[C@H](O)CC(=NO[C@@H]4O[C@H](CO)[C@@H](O)[C@H](O)[C@H]4O)[C@@H]3CC[C@H]2C1=O,0.83,0.397 (inactive),0.207,-0.0698,0.381,0.279,-0.0046,1.3,1.04,0.322,0.818,1.12,0.118,0.854,1.22,1.22,-0.102,1.4,0.829,-0.115 (inactive)
OC[C@H]1O[C@H](C#Cc2ccccc2)C=C[C@@H]1O,0.475,0.131 (inactive),-0.0647,-0.101,-0.0795,0.171,-0.647,0.0701,0.622,0.341,-0.0558,0.202,0.0213,0.624,0.634,0.147,0.462,0.409,0.189,-1.47 (inactive)
CCN1C(C)=C(C(=O)OC)[C@@H](c2ccccc2)N2C(=O)[C@](O)(C(=O)OC)CC(C(C)=O)=C12,-0.428,-0.686 (inactive),-0.15,-0.207,-0.174,-0.0478,-0.152,-0.37,0.285,0.29,-1.01,0.127,0.0644,0.123,0.398,0.0171,1.07,0.638,0.278,-0.695 (inactive)
COC(=O)[C@@H]1CC[C@H](C)[C@@H](c2ccc(Br)cc2)N1C(=O)C(F)(F)F,-0.591,-0.225 (inactive),-0.232,-0.1,-0.292,0.23,0.0015,-0.412,-0.183,-0.317,-0.0497,-1.42,-0.0957,-0.0695,-0.202,-0.0514,0.0789,-0.125,-0.321,-0.1 (inactive)
CCCCOC(OCCCC)C(O)CSc1ccc2ccccc2c1 (stereo not given),-0.196,-0.444 (inactive),0.0669,-0.0682,0.028,0.125,-0.0593,1.02,0.537,0.196,0.147,0.776,0.0661,0.329,0.586,0.296,0.428,0.489,0.264,-0.842 (inactive)
CCOC(=O)[C@H](Cc1ccccc1)NC(=O)CCC1CC(OC(=O)NCc2ccc3c(c2)OCO3)CC2(CCCC(COC(=O)NCCOc3ccccc3)O2)O1 (stereo not given in full),-0.245,-0.344 (inactive),0.0636,-0.034,0.109,1.52,-0.252,1.29,0.58,1.13,0.777,1.16,-0.0176,0.96,0.875,0.776,1.37,1.2,0.304,0.289 (inactive)
C[C@H]1CC[C@H]2C(=O)OC(COc3ccc(C(C)(C)C)cc3)CN2[C@@H]1c1ccc(Br)cc1 (stereo not given in full),0.654,0.455 (inactive),-0.165,-0.189,0.267,1.42,0.2,0.961,0.186,1.02,0.148,1.15,0.29,0.819,0.312,0.118,1.28,0.334,0.264,-1.37 (inactive)
CO[C@H]1COC(=O)[C@H](C)COC(=O)[C@@H](OCc2ccccc2)C=C[C@@H]1C,0.0996,0.976 (inactive),-0.141,-0.12,-0.342,-0.051,-0.181,0.207,0.225,0.233,-0.49,-1.09,-0.317,-0.534,0.139,0.496,0.877,0.613,-0.49,-1.56 (inactive)
